According to PubChem BioAssay AID1159580 (chemical genetic matrix, 2015):
Hit rate of the full screen: of about 5,500 compounds, about 2,000 (36%) were called active. Not shown: some 18% with an inconclusive outcome. No stated cut-off is given here; in the data, active means normalized growth mostly below about 0.91 (no sharp cut-off); inconclusive means no clear call, values can overlap the other calls; inactive means mostly above about 0.92. Some of the results follow.

Experiment: chemical genetic growth profiling, strain panel (AID 1159580);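 further: tested at 20 µM; growth read once vehicle control cultures reached saturation at 30 °C; 1 = growth at the plate median or of vehicle wells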
Settings: S. cerevisiae deletion strains, growth OD
[1] = locus YAL013W, strain DEP1, stronger effect = lower value
[2] = locus YBR229C, strain ROT2, stronger effect = lower value
[3] = locus YDL101C, strain DUN1, stronger effect = lower value
[4] = locus YDR150W, strain NUM1, stronger effect = lower value
[5] = locus YEL061C, strain CIN8, stronger effect = lower value
[6] = locus YGR078C, strain PAC10, stronger effect = lower value
[7] = locus YGR229C, strain SMI1, stronger effect = lower value
[8] = locus YHR030C, strain SLT2, stronger effect = lower value
[9] = locus YHR087W, strain rtc3, stronger effect = lower value
[10] = locus YJL187C, strain SWE1, stronger effect = lower value
[11] = locus YJR043C, strain POL32, stronger effect = lower value
[12] = locus YJR075W, strain HOC1, stronger effect = lower value
[13] = locus YLR039C, strain RIC1, stronger effect = lower value
[14] = locus YLR058C, strain SHM2 (second series), stronger effect = lower value
[15] = locus YLR085C, strain ARP6, stronger effect = lower value
[16] = locus YLR262C, strain YPT6, stronger effect = lower value
[17] = locus YML094W, strain GIM5, stronger effect = lower value
[18] = locus YMR219W, strain ESC1, stronger effect = lower value
[19] = locus YMR263W, strain SAP30, stronger effect = lower value
[20] = locus YNL128W, strain TEP1, stronger effect = lower value
[21] = locus YNL153C, strain GIM3, stronger effect = lower value
[22] = locus YNL298W, strain CLA4 (second series), stronger effect = lower value
[23] = locus YNL322C, strain KRE1, stronger effect = lower value
[24] = locus YNR030W, strain Alg12, stronger effect = lower value
[25] = locus YPL055C, strain LGE1, stronger effect = lower value
[26] = locus YPL241C, strain CIN2, stronger effect = lower value
[27] = locus YPR135W, strain CTF4, stronger effect = lower value

Measured: normalized growth

COc1ccc(C(=O)C2CCNCC2)cc1
inactive: [1] 0.991 | [2] 0.974 | [3] 0.972 | [4] 1.03 | [5] 1.01 | [6] 0.99 | [7] 1.01 | [8] 1.06 | [9] 0.974 | [10] 1 | [11] 1.01 | [12] 1.01 | locus YKL190W, strain CNB1, stronger effect = lower value 1 | [13] 1 | [14] 0.988 | [15] 1.09 | [16] 0.998 | [17] 0.969 | [18] 0.998 | [19] 1.02 | [20] 0.983 | [21] 1.02 | [22] 0.998 | [23] 1 | [24] 1.01 | [25] 1.01 | [26] 1.07 | [27] 0.995

COc1ccc(OCC(N)=O)cc1
inactive: [1] 1.01 | [2] 1.02 | locus YCL061C, strain MRC1, stronger effect = lower value 1.01 | [3] 1.01 | locus YDL134C, strain PPH21, stronger effect = lower value 1.01 | [4] 0.898 | [5] 1.03 | [6] 1.01 | [7] 1.01 | [8] 1.07 | [9] 1.01 | [10] 1.01 | [11] 1.02 | [12] 1.04 | [13] 1.02 | [14] 1.02 | [15] 1.05 | [16] 1.04 | [17] 1.02 | [18] 1.01 | [19] 0.996 | locus YMR307W, strain GAS1, stronger effect = lower value 1.07 | [20] 1.01 | [21] 1.01 | [22] 1.03 | [23] 1.03 | [24] 1.02 | locus YOL006C, strain TOP1, stronger effect = lower value 1.01 | [25] 1.01 | [26] 1.02 | [27] 1.04
